From PubChem
697 NFkB inh – inhibitors of the PMA/ionomycin-induced NF-kB reporter in 697 B cells | 697 B-cell NF-kB luciferase reporter, 16 h | inhibition, % at 4 µM | 330,000 tested, 0.33% active | AID 435022; in the data active = inhibition above about 35%
Jurkat NFkB inh – lowers PMA/ionomycin-induced NF-kB signal in Jurkat cells; PMA/ionomycin-induced NF-kB luciferase reporter, luminescence; inhibition, % at 4 µM; 330,000 tested, 0.53% active; AID 435003; in the data active = inhibition above about 50%
Gli-Sufu block – Gli-Sufu pathway antagonism; Sufu-KO-LIGHT fibroblasts, Gli luciferase reporter luminescence; inhibition, % at 5 µM; 340,000 tested, 0.74% active; AID 588413;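 active = inhibition above about 55%, limit read from the data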
Mdm2 MdmX PPI – inhibitors of human Mdm2/MdmX interaction | SaOS-2 split-luciferase Mdm2/MdmX complementation, luminescence | inhibition, % at 8 µM | 330,000 tested, 3% active;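 active = inhibition of at least 50% at 8 µM in the primary screen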
Target sequence (O15151 whole entry, looked up): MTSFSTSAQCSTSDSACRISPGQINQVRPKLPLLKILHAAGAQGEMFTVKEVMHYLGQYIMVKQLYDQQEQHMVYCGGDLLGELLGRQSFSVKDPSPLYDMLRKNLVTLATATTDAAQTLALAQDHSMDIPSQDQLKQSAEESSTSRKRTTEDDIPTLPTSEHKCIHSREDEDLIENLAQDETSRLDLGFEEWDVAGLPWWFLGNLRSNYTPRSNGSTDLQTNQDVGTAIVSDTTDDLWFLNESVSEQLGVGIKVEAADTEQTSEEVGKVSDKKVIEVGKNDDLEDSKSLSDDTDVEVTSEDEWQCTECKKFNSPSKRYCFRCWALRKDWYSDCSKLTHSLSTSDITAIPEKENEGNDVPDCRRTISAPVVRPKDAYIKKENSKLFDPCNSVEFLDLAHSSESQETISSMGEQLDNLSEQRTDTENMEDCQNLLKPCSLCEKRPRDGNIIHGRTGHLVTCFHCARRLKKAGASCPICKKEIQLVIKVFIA
Target sequence (Q00987 whole entry, looked up): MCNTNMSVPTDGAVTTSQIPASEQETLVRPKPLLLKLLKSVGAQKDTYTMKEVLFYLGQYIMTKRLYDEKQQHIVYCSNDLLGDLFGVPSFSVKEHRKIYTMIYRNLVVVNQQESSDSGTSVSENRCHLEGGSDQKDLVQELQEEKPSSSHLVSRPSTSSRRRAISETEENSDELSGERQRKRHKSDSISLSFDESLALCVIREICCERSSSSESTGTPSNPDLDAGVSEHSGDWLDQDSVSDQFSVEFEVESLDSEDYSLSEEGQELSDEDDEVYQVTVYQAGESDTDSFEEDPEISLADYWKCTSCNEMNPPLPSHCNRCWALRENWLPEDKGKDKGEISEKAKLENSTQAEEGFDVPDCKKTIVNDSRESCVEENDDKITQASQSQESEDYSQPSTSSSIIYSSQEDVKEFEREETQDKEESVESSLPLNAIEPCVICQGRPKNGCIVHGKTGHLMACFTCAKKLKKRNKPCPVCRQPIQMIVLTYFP
Beta apoptosis – beta cell apoptosis inhibition. INS-1E cytokine-induced death, ATP luminescence, 48 h; percent of positive-control rescue, neutral wells zero. protection from apoptosis, % (concentration not given with the values). 300,000 tested, 0.8% active. AID 435005;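 active = Every replicate reaches about 75%, or at least half do and their mean reaches it too, limit read from the data; inconclusive = At least half of replicates reach the limit but their mean does not; inactive = Under half of replicates reach the limit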;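 note: higher means more ATP so stronger rescue from cytokine killing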
Mdm2-MdmX conf – confirmation of human Mdm2/MdmX interaction inhibitors. AID 489028. shares compounds with Mdm2 MdmX PPI. inhibition, % at 8 µM. 10,000 tested, 55% active. Mdm2-MdmX binding, luminescent assay; in the data active = inhibition above about 40%
Full FLuc ctr – full-length luciferase inhibition in Mdm2/MdmX counter-screen | 6,200 tested, 77% active | AID 504607 | inhibition, % at 8 µM | SaOS-2 full-length luciferase counterscreen, luminescence | shares compounds with Mdm2 MdmX PPI;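 active = mean inhibition at 8 µM reaching about 37%, which flags the compound as non-specific, limit read from the data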;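 note: p53-null SaOS-2 cells with luciferase driven by a doxycycline-inducible promoter; compound on cells about two nights before reading with doxycycline added after day one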
Gli-Sufu confirm – Gli-SUFU antagonism confirmation, single concentration; shares compounds with Gli-Sufu block; Sufu-KO-LIGHT cells, Gli luciferase reporter, luminescence; inhibition, % at 5 µM; 2,500 tested, 40% active;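 active = mean inhibition at 5 µM reaching about 45%, limit read from the data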
SufuKO cytotox – counter-screen for Gli-SUFU antagonists: cytotoxicity; shares compounds with Gli-Sufu block; Sufu-KO-LIGHT cells cytotoxicity, ATP luminescence; cytotoxicity, % at 5 µM; 2,500 tested, 32% active;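 active = mean cytotoxicity at 5 µM above about 25%, limit read from the data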;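 note: cells exposed to compound overnight for roughly 16 to 18 hours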
Wnt3a cs – Wnt3a reporter inhibition counter-screen. inhibition, % at 6.25 µM. 2,500 tested, 20% active. shares compounds with Gli-Sufu block. Wnt-LIGHT cells, Wnt3a-driven luciferase reporter, luminescence. AID 651995;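 active = mean inhibition above about 25%, limit read from the data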
Of the large screens only hits and unclear results are named; the others gave an inactive call (follow-up assays come after a bar, where shown). An excerpt weighted towards active compounds, which were near 4% of everything screened.

O=C(Nc1ccccc1Cc1ccccc1)c1ccccc1NS(=O)(=O)c1ccc(Cl)s1	Gli-Sufu block 59, Mdm2 MdmX PPI 93 | Mdm2-MdmX conf 92 | Full FLuc ctr inactive | Gli-Sufu confirm 63 | SufuKO cytotox 30 | Wnt3a cs 57
CCOC(=O)c1c(NC(=O)c2ccccc2N(C)S(=O)(=O)c2ccccc2)sc2c1CCCC2	Mdm2 MdmX PPI 55 | Mdm2-MdmX conf 60 | Full FLuc ctr 66 | Gli-Sufu confirm inactive | SufuKO cytotox inactive | Wnt3a cs inactive
O=C(OCc1c(-c2ccccc2)ncc2ccccc12)c1ccco1	none
CCCCCCCCNCCS(=O)(=O)NCc1ccc(OC)cc1	none (no result: 697 NFkB inh, Jurkat NFkB inh, Mdm2 MdmX PPI, Beta apoptosis)
COc1ccc(O)c(/C=N/NC(=O)c2ccc(CSc3nc(C)cc(C)n3)cc2)c1	Gli-Sufu block 63, Mdm2 MdmX PPI 77, Beta apoptosis inconclusive | Mdm2-MdmX conf 74 | Full FLuc ctr inactive | Gli-Sufu confirm 48 | SufuKO cytotox inactive | Wnt3a cs 41
COc1cc(NC(=O)c2cc3ccccc3cc2OC)ccc1NC(=O)c1cccs1	Gli-Sufu block 57, Mdm2 MdmX PPI 58 | Mdm2-MdmX conf 57 | Full FLuc ctr 90 | Gli-Sufu confirm inactive | SufuKO cytotox inactive | Wnt3a cs inactive
COc1ccc(/C=N/NC(=O)c2nc(-c3ccccc3)n(-c3ccccc3)n2)c(O)c1	Gli-Sufu block 63, Mdm2 MdmX PPI 63, Beta apoptosis 103 | Mdm2-MdmX conf 66 | Full FLuc ctr 41 | Gli-Sufu confirm 62 | SufuKO cytotox 34 | Wnt3a cs 56
CCOc1ccc(/C=C2\SC(=S)N(CCC(=O)N(CCO)c3ccccc3)C2=O)cc1	Mdm2 MdmX PPI 65 | Mdm2-MdmX conf inactive | Gli-Sufu confirm inactive | SufuKO cytotox inactive | Wnt3a cs inactive
Cc1ccc(CNS(=O)(=O)c2cc3c4c(c2)C(C)C(=O)N4CCC3)cc1 (centres undefined)	none
CCCOc1ccccc1C1CC(=O)Nc2cc3c(cc21)OCCO3 (centres undefined)	Gli-Sufu block 66, Mdm2 MdmX PPI 52 | Mdm2-MdmX conf 49 | Full FLuc ctr 61 | Gli-Sufu confirm 65 | SufuKO cytotox 60 | Wnt3a cs inactive
O=C(OCc1cccc(Cl)c1)c1cc([N+](=O)[O-])ccc1N1CCOCC1	none
O=C1OCCC1Sc1nnc(-c2ccc(Cl)cc2Cl)o1 (centres undefined)	Mdm2 MdmX PPI 77 | Mdm2-MdmX conf 62 | Full FLuc ctr 49 | Gli-Sufu confirm 67 | SufuKO cytotox inactive | Wnt3a cs 78
CC(C)(C)C(=O)Nc1cc2c3c(c1)CCN3C(=O)CC2	none
CC(=O)Nc1ccc(S(=O)(=O)N2CCN=C2SCc2ccc([N+](=O)[O-])cc2)cc1	none
CCCCNC(=O)CSc1nc2ccsc2c(=O)n1CCCC(=O)NCCc1ccc(S(N)(=O)=O)cc1	none
CC1(C)CC(=O)C2=C(C1)OC(c1ccc(O)cc1)C(C#N)=C2N (centres undefined)	none | Gli-Sufu confirm inactive | SufuKO cytotox inactive | Wnt3a cs inactive
COc1ccc(OCCCC(=O)N2CCN(S(=O)(=O)c3cccc(F)c3)CC2)cc1	none
COC(=O)c1sc(NC(=O)c2cc(-c3ccccc3)nc3ccccc23)c(C#N)c1C	Gli-Sufu block 69, Mdm2 MdmX PPI 95 | Mdm2-MdmX conf 92 | Full FLuc ctr inactive | Gli-Sufu confirm 82 | SufuKO cytotox 31 | Wnt3a cs 62
CCOC(=O)C1=CN(CC2CCCCC2)CCC1=O	none (no result: 697 NFkB inh, Jurkat NFkB inh, Mdm2 MdmX PPI, Beta apoptosis)
CCN(Cc1ccncc1)C(=O)c1cc(COc2ccc(F)cc2F)on1	none (no result: Beta apoptosis) | Gli-Sufu confirm inactive | SufuKO cytotox inactive | Wnt3a cs inactive
CC1CC(=O)N(CC(=O)Nc2ccc(F)cc2)c2ccccc2S1(=O)=O (centres undefined)	none
Cc1ccc2cc(CN(CC3CCCO3)C(=S)Nc3ccccc3)c(=O)[nH]c2c1C (centres undefined)	Gli-Sufu block 65, Mdm2 MdmX PPI 85 | Mdm2-MdmX conf 86 | Full FLuc ctr inactive | Gli-Sufu confirm 81 | SufuKO cytotox 33 | Wnt3a cs inactive
CS(=O)(=O)c1ccc(C(=O)OCC(=O)NC(=O)C2CCCCC2)cc1[N+](=O)[O-]	Gli-Sufu block 65, Mdm2 MdmX PPI 50 | Mdm2-MdmX conf inactive | Gli-Sufu confirm inactive | SufuKO cytotox inactive | Wnt3a cs inactive
C/C(=N\NC(=O)c1c(Br)c(C)nn1C)c1cccc(NC(=O)C2CCC2)c1	none
Cc1ccc(NC(=S)N(CCCN2CCCC2)Cc2cccn2Cc2ccc(Cl)cc2)cc1Cl	Gli-Sufu block 61, Mdm2 MdmX PPI 76 | Mdm2-MdmX conf inactive | Full FLuc ctr 58 | Gli-Sufu confirm inactive | SufuKO cytotox inactive | Wnt3a cs inactive
Cc1cc(C(=O)CSc2nnc3ccccn23)c(C)n1-c1ccccc1	Mdm2 MdmX PPI 82 | Mdm2-MdmX conf 86 | Full FLuc ctr inactive | Gli-Sufu confirm 65 | SufuKO cytotox 40 | Wnt3a cs 96
Cc1nnc(SCc2cc(=O)[nH]c(/N=C(\N)Nc3ccccc3)n2)s1	none
CCCCN(CC)CCCNC(=O)c1cc2c(-c3ccc(OC)c(OC)c3)nn(C)c2s1	Gli-Sufu block 56, Mdm2 MdmX PPI 57 | Mdm2-MdmX conf 67 | Full FLuc ctr 82 | Gli-Sufu confirm inactive | SufuKO cytotox inactive | Wnt3a cs inactive
CN(C)C1=NC[C@H](Cc2ccccc2)N1CCCC1CCCC1	Gli-Sufu block 56, Mdm2 MdmX PPI 53 | Mdm2-MdmX conf inactive | Full FLuc ctr 68 | Gli-Sufu confirm inactive | SufuKO cytotox 31 | Wnt3a cs inactive
Cc1cc(Nc2cccc(F)c2)nc(NCc2ccccc2)n1	Gli-Sufu block 59, Mdm2 MdmX PPI 66, Beta apoptosis 106 | Mdm2-MdmX conf inactive | Gli-Sufu confirm inactive | SufuKO cytotox inactive | Wnt3a cs inactive
O=C(O)c1ccccc1C(=O)Nc1ccc(Oc2cccc3ccccc23)cc1	none (no result: 697 NFkB inh, Jurkat NFkB inh, Mdm2 MdmX PPI, Beta apoptosis)
O=[N+]([O-])c1ccc2ncnc(N3CCN(Cc4ccc5c(c4)OCO5)CC3)c2c1	Gli-Sufu block 68, Mdm2 MdmX PPI 74 | Mdm2-MdmX conf 65 | Full FLuc ctr inactive | Gli-Sufu confirm inactive | SufuKO cytotox 26 | Wnt3a cs inactive
CN(C(=O)CSc1nc(-c2ccc(C(C)(C)C)cc2)c(C#N)c(=O)[nH]1)C1CCCCC1	none
CC(=O)Nc1ccc(CNc2ncnc3ccc(-c4c(C)noc4C)cc23)cc1	Gli-Sufu block 73, Mdm2 MdmX PPI 88 | Mdm2-MdmX conf 68 | Full FLuc ctr 49 | Gli-Sufu confirm 78 | SufuKO cytotox 31 | Wnt3a cs inactive
